Each structure is given as a SMILES string. Inconclusive results are not listed. Where a call stands in place of a potency, no number is given. The source made the active and inactive calls. Unless noted, calls follow the shape of the dose curve; as a rule, active = well fitted curve in the direction sought with a large enough effect; inconclusive = small, poorly fitted or top-dose-only effect, or another doubt; inactive = no such curve, though single readings can be large; an effect the other way counts as inactive or inconclusive.

Potency and outcome data for 17 molecules are collected here from PubChem BioAssay (NCATS).

Glutaminase kidney isoform, mitochondrial (Homo sapiens), sequence (O94925 whole entry, looked up, canonical isoform): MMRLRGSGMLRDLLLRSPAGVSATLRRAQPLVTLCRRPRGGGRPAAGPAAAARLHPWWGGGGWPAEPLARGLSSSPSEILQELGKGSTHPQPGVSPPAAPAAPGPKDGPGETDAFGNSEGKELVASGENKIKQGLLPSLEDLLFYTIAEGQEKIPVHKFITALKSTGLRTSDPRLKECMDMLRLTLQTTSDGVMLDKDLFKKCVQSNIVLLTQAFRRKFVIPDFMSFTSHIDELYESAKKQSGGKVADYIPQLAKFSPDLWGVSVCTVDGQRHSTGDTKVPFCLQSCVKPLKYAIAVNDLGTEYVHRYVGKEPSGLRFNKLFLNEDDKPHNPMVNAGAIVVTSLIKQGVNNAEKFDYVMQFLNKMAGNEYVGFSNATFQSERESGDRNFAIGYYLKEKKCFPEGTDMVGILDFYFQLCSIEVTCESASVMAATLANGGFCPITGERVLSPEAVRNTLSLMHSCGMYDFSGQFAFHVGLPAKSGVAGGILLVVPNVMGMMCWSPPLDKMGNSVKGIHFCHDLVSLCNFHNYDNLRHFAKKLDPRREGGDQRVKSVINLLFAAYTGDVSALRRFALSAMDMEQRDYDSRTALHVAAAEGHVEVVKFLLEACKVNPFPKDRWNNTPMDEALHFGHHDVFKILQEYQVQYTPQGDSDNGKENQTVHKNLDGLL
Glucagon-like peptide 1 receptor (Homo sapiens), sequence (P43220 whole entry, looked up): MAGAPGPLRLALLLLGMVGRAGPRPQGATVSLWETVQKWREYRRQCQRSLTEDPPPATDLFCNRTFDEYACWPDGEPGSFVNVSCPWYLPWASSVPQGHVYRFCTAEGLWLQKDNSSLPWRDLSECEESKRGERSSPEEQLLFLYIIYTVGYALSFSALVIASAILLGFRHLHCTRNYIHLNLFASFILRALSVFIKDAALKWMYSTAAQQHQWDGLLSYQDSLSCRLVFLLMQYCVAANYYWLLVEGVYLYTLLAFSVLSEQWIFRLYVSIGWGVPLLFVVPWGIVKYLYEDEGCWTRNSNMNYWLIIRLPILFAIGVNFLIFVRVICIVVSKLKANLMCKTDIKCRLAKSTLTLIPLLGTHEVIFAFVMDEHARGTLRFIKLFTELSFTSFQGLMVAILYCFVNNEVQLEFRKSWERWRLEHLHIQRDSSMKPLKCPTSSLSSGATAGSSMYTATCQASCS

System in one experiment: not listed separately
The experiment is described as follows: S16 Schwann cell PMP22 intronic element beta-lactamase assay (AID 624044; calls by dose curve; also: nearly all actives have a fitted effect of over 15% in size). The settings on record: S16 rat Schwann cells, PMP22 element beta-lactamase FRET, 24 h; series mostly up to 38.3 µM. Put shortly: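 Rat S16 Schwann cells with beta-Lac driven by a PMP22 intronic element, compound-treated 24 h at 37 °C. LiveBLAzer FRET B/G read: 460 nm normalized to potassium clavulanate vs DMSO; 535 nm FRET as viability; concentration-effect curves classified.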
As for `CCn1cc(C(=O)O)c(=O)c2cc(F)c(N3CCN(C)CC3)cc21`, the Potency result was “inactive”.
Take `COc1ccc(C(=O)CC(=O)c2ccc(C(C)(C)C)cc2)cc1`: the Potency entry is “inactive”.
With `CN1CCCC(n2nc(Cc3ccc(Cl)cc3)c3ccccc3c2=O)CC1` (stereo unspecified), the Potency entry was “inactive”.
Still for that read-out and setting: to `CC1=CC(=O)c2ccccc2C1=O` belongs “inactive”; to `CNC1CCCN(c2c(F)cc3c(=O)c(C(=O)O)cn(C4CC4)c3c2OC)C1` (stereo unspecified), “inactive”; to `CNCC[C@H](Oc1cccc2ccccc12)c1cccs1`, “inactive”.
Still for that read-out and setting: in the case of `CCOc1cc(N)c(Cl)cc1C(=O)NCC1CN(Cc2ccc(F)cc2)CCO1` (stereo unspecified) it was “inactive”; in that of `NCCCC(O)(P(=O)(O)O)P(=O)(O)O`, “inactive”.

A further experiment concerns the target Glutaminase kidney isoform, mitochondrial (Homo sapiens) (UniProt O94925). In words: qHTS for Inhibitors of Glutaminase (GLS): LOPAC Validation (AID 624146).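 Also: glutamate product detected by oxidase and peroxidase coupled Amplex red fluorescence gain; nearly all actives have a fitted effect of over 60% in size.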 The settings on record: glutaminase enzyme activity inhibition; series mostly up to 46.1 µM. The essentials: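 Human kidney-isoform GLS in 45 mM KH2PO4 pH 8.2, 0.02% Tween-20, with compound, started with 1mM L-Glutamine (added stock). Glutamate oxidase/HRP/Amplex red coupled fluorescence read at start and after 30 min at RT.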
(Quantitative high-throughput screening tests each substance at several concentrations.)
For the molecule `CC1CC2C3CCC4=CC(=O)C=C[C@]4(C)[C@@]3(F)[C@@H](O)C[C@]2(C)[C@@]1(O)C(=O)CO` (stereo partly specified), the call was inactive.
On to `COc1cc2nc(N3CCCN(C)CC3)nc(NC3CCN(Cc4ccccc4)CC3)c2cc1OC`, for which the outcome was inactive.
For the molecule `Cc1ccc(S(=O)(=O)N[C@@H](Cc2ccccc2)C(=O)CCl)cc1`, the result was inactive.
`CCN(CC)CCn1c(=O)c(Cc2ccc(OC)cc2)nc2ccccc21`: the call was inactive.
Consider `NC(=O)c1ccc2[nH]ccc2c1`, for which the molecule was called inactive.

System in the next experiment: not listed separately
In words: qHTS of Trypanosoma Brucei Inhibitors: LOPAC Validation (AID 624147). The settings on record: purified enzyme assay, luminescence, 45 min; series mostly up to 57.5 µM. The essentials:
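TbPYK + substrate in 50 mM TEA pH 7.2, 100 mM KCl, 10 mM MgCl2, 0.05% BSA, 0.01% Tween-20; cpd pinned; ADP 130 uM final; 45 min RT; Kinase-Glo Plus 10 min; luminescence endpoint.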
For the molecule `CC1=C(C(=O)O)N2C(=O)[C@@H](NC(=O)C(N)c3ccccc3)[C@H]2SC1` (stereo partly specified), the molecule was called inactive.
The same measure, in the same setting: in the case of `CC1CC2C3CCC4=CC(=O)C=C[C@]4(C)[C@@]3(F)[C@@H](O)C[C@]2(C)[C@@]1(O)C(=O)CO` (stereo partly specified) it was “inactive”; in that of `COc1cc2nc(N3CCCN(C)CC3)nc(NC3CCN(Cc4ccccc4)CC3)c2cc1OC`, “inactive”.
Take `Cc1ccc(S(=O)(=O)N[C@@H](Cc2ccccc2)C(=O)CCl)cc1`: the molecule was classed as inactive.
`CCN(CC)CCn1c(=O)c(Cc2ccc(OC)cc2)nc2ccccc21`: the result was inactive.
In the case of `CCN(CC)CC#CCOC(=O)C(O)(c1ccccc1)C1CCCCC1` (stereo unspecified), the result was inactive.
For `NC(=O)c1ccc2[nH]ccc2c1`, the call was inactive.

For another experiment, the target named is Glucagon-like peptide 1 receptor (Homo sapiens) (UniProt P43220). In words: qHTS of GLP-1 Receptor Agonists: LOPAC Validation (AID 624148).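 Also: luminescence from a luciferase reporter switched on by cAMP; higher luminescence signal means agonism.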 The settings on record: GLP-1R agonist cell assay; series mostly up to 46.1 µM. The essentials:
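Agonism scored as increased luciferase luminescence driven by cAMP in HEK293 clones carrying GLP-1R. Cells settled 12 hours, received compound for 4-6 hr at 37 deg C, 5% CO2, and were read after 12 min detection reagent at RT.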
With `CC1=C(C(=O)O)N2C(=O)[C@@H](NC(=O)C(N)c3ccccc3)[C@H]2SC1` (stereo partly specified), the molecule was classed as inactive.
Consider `CC1CC2C3CCC4=CC(=O)C=C[C@]4(C)[C@@]3(F)[C@@H](O)C[C@]2(C)[C@@]1(O)C(=O)CO` (stereo partly specified), for which the result was inactive.
In the case of `COc1cc2nc(N3CCCN(C)CC3)nc(NC3CCN(Cc4ccccc4)CC3)c2cc1OC`, the result was inactive.
As for `Cc1ccc(S(=O)(=O)N[C@@H](Cc2ccccc2)C(=O)CCl)cc1`, the outcome was inactive.
Same read-out and setting: to `CCN(CC)CCn1c(=O)c(Cc2ccc(OC)cc2)nc2ccccc21` belongs “inactive”; to `CCN(CC)CC#CCOC(=O)C(O)(c1ccccc1)C1CCCCC1` (stereo unspecified), “inactive”; to `NC(=O)c1ccc2[nH]ccc2c1`, “inactive”.

System in the next experiment: not listed separately
The experiment is described as follows: HTS Assay for Allosteric Antagonists of the Human D2 Dopamine Receptor: Hit Validation in HTRF (AID 624455).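 Also: stable D1 dopamine receptor cell line scored for blocking the D1 response.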 The note with it: Cells stably expressing D1 dopamine receptor, inhibition mode; series mostly up to 46.1 µM. Put shortly:
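Hits were examined in an HTRF assay using cells stably expressing the D1 dopamine receptor, scoring inhibition of the D1-mediated response. The preceding primary screen tracked calcium flux after an EC80 dopamine addition in force-coupled, inducible Hek293 Trex D2 cells.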
Background: Time-resolved FRET reads energy transfer from a long-lived donor to a nearby acceptor.
As to `CC1CC2C3CCC4=CC(=O)C=C[C@]4(C)[C@@]3(F)[C@@H](O)C[C@]2(C)[C@@]1(O)C(=O)CO` (stereo partly specified), the Potency result is “inactive”.
On the same count and under the same terms, in the case of `COc1cc2nc(N3CCCN(C)CC3)nc(NC3CCN(Cc4ccccc4)CC3)c2cc1OC` it was “inactive”; in that of `Cc1ccc(S(=O)(=O)N[C@@H](Cc2ccccc2)C(=O)CCl)cc1`, “inactive”.
Regarding `CCN(CC)CCn1c(=O)c(Cc2ccc(OC)cc2)nc2ccccc21`, the Potency entry is “inactive”.
With `CCN(CC)CC#CCOC(=O)C(O)(c1ccccc1)C1CCCCC1` (stereo unspecified), the Potency result is “inactive”.
On to `NC(=O)c1ccc2[nH]ccc2c1`, for which the Potency result was “inactive”.

System in another experiment: not listed separately
The experiment is described as follows: Cytotoxicity counterscreen for NFkB agonists and antagonists (AID 624476).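 Also: cells exposed to compound for 48 hours.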 Also: potency is read from the fitted curve at half-maximal effect. The settings on record: NFkB reporter cell line viability counterscreen; series mostly up to 46.1 µM. Background: Counterscreens check selectivity or assay interference.
Regarding `COc1cc2c(Nc3ccc(Br)cc3F)ncnc2cc1OCC1CCN(C)CC1`, the Potency was 26.4 µM (active).
`CCN(CC)CCn1c(=O)c(Cc2ccc(OC)cc2)nc2ccccc21`: the Potency entry is “inactive”.
For the molecule `CC(C)C[C@H](NC(=O)[C@H](CCc1ccccc1)NC(=O)CN1CCOCC1)C(=O)N[C@@H](Cc1ccccc1)C(=O)N[C@@H](CC(C)C)C(=O)[C@@]1(C)CO1`, the Potency is 0.148 µM (active).
